In article PMC11006913:
Where a chain is given by its changes, count along the chain named.

biological target: T1, NKX2-4 (Homo sapiens, UniProt Q9H2Z4 175-261); assay: PBM; 200 nM protein, PBS; details: dsDNA, one strand shown
T1 sequence: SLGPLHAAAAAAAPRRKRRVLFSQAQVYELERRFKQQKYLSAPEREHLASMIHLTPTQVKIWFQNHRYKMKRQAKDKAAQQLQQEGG

| Sequence | binding signal |
| --- | --- |
| CACTTTGA | 11.6 upbm affinity estimate (log intensity, higher = more binding, comparable within an allelic series) |
| ACTCATAG | 11.6 upbm affinity estimate (log intensity, higher = more binding, comparable within an allelic series) |
| AGAGTGAG | 11.4 upbm affinity estimate (log intensity, higher = more binding, comparable within an allelic series) |
| CAAGCCAG | 9.56 upbm affinity estimate (log intensity, higher = more binding, comparable within an allelic series) |
| CCAGTCAC | 9.45 upbm affinity estimate (log intensity, higher = more binding, comparable within an allelic series) |
| ACGCCTTG | 9.74 upbm affinity estimate (log intensity, higher = more binding, comparable within an allelic series) |
| GTACTCGA | 12.3 upbm affinity estimate (log intensity, higher = more binding, comparable within an allelic series) |
| CCGACGTC | 9.23 upbm affinity estimate (log intensity, higher = more binding, comparable within an allelic series) |
| CCGAGACG | 9.47 upbm affinity estimate (log intensity, higher = more binding, comparable within an allelic series) |
| ACGGCGCC | 9.59 upbm affinity estimate (log intensity, higher = more binding, comparable within an allelic series) |
| GCTGTGCA | 9.61 upbm affinity estimate (log intensity, higher = more binding, comparable within an allelic series) |
| AAGAGGGG | 11.8 upbm affinity estimate (log intensity, higher = more binding, comparable within an allelic series) |
| ACCTGGGC | 9.7 upbm affinity estimate (log intensity, higher = more binding, comparable within an allelic series) |
| TCCACTCA | 12.3 upbm affinity estimate (log intensity, higher = more binding, comparable within an allelic series) |
| ATGAGTGG | 12.3 upbm affinity estimate (log intensity, higher = more binding, comparable within an allelic series) |
| AAAGTACT | 12.3 upbm affinity estimate (log intensity, higher = more binding, comparable within an allelic series) |
| AAACCCCC | 9.71 upbm affinity estimate (log intensity, higher = more binding, comparable within an allelic series) |
| CCGGTAAC | 9.9 upbm affinity estimate (log intensity, higher = more binding, comparable within an allelic series) |
| CCGGCTCA | 9.59 upbm affinity estimate (log intensity, higher = more binding, comparable within an allelic series) |
| CTGCGTCC | 9.74 upbm affinity estimate (log intensity, higher = more binding, comparable within an allelic series) |

| Sequence | binding signal |
| --- | --- |
| AAAATGCG | 9.74 upbm affinity estimate (log intensity, higher = more binding, comparable within an allelic series) |
| GAGTGCCA | 11.9 upbm affinity estimate (log intensity, higher = more binding, comparable within an allelic series) |
| CGGCGTTA | 9.82 upbm affinity estimate (log intensity, higher = more binding, comparable within an allelic series) |
| ATCACACC | 9.81 upbm affinity estimate (log intensity, higher = more binding, comparable within an allelic series) |
| CAAACCCG | 9.55 upbm affinity estimate (log intensity, higher = more binding, comparable within an allelic series) |
| GAGTACTC | 12.3 upbm affinity estimate (log intensity, higher = more binding, comparable within an allelic series) |
| CGGCTGTA | 9.77 upbm affinity estimate (log intensity, higher = more binding, comparable within an allelic series) |
| ATGCGTCC | 9.58 upbm affinity estimate (log intensity, higher = more binding, comparable within an allelic series) |
| CCTCTTCA | 12.4 upbm affinity estimate (log intensity, higher = more binding, comparable within an allelic series) |
| AAAGAGGC | 11.6 upbm affinity estimate (log intensity, higher = more binding, comparable within an allelic series) |
| ATGTGCGC | 9.82 upbm affinity estimate (log intensity, higher = more binding, comparable within an allelic series) |
| ACCGCAAC | 9.49 upbm affinity estimate (log intensity, higher = more binding, comparable within an allelic series) |
| ACGCCGCA | 9.64 upbm affinity estimate (log intensity, higher = more binding, comparable within an allelic series) |
| TCCGGACA | 9.6 upbm affinity estimate (log intensity, higher = more binding, comparable within an allelic series) |
| GCGGCGAC | 9.61 upbm affinity estimate (log intensity, higher = more binding, comparable within an allelic series) |
| CGGAATCA | 9.83 upbm affinity estimate (log intensity, higher = more binding, comparable within an allelic series) |
| TCCACTAA | 11.5 upbm affinity estimate (log intensity, higher = more binding, comparable within an allelic series) |
| AGACTGAC | 9.63 upbm affinity estimate (log intensity, higher = more binding, comparable within an allelic series) |
| ACATGCAG | 9.52 upbm affinity estimate (log intensity, higher = more binding, comparable within an allelic series) |
| GCACGGGC | 9.58 upbm affinity estimate (log intensity, higher = more binding, comparable within an allelic series) |

biological target: T2, NKX2-4 (Homo sapiens, UniProt Q9H2Z4 175-261, R246Q); assay: PBM; 200 nM protein, PBS; details: dsDNA, one strand shown
T2 sequence: T1 sequence with R72Q

| Sequence | binding signal |
| --- | --- |
| CACTTTGA | 12 upbm affinity estimate (log intensity, higher = more binding, comparable within an allelic series) |
| ACTCATAG | 11.9 upbm affinity estimate (log intensity, higher = more binding, comparable within an allelic series) |
| AGAGTGAG | 11.6 upbm affinity estimate (log intensity, higher = more binding, comparable within an allelic series) |
| CAAGCCAG | 9.73 upbm affinity estimate (log intensity, higher = more binding, comparable within an allelic series) |
| CCAGTCAC | 9.44 upbm affinity estimate (log intensity, higher = more binding, comparable within an allelic series) |
| ACGCCTTG | 9.73 upbm affinity estimate (log intensity, higher = more binding, comparable within an allelic series) |
| GTACTCGA | 12.9 upbm affinity estimate (log intensity, higher = more binding, comparable within an allelic series) |
| CCGACGTC | 9.18 upbm affinity estimate (log intensity, higher = more binding, comparable within an allelic series) |
| CCGAGACG | 9.44 upbm affinity estimate (log intensity, higher = more binding, comparable within an allelic series) |
| ACGGCGCC | 9.67 upbm affinity estimate (log intensity, higher = more binding, comparable within an allelic series) |
| GCTGTGCA | 9.6 upbm affinity estimate (log intensity, higher = more binding, comparable within an allelic series) |
| AAGAGGGG | 12.1 upbm affinity estimate (log intensity, higher = more binding, comparable within an allelic series) |
| ACCTGGGC | 9.78 upbm affinity estimate (log intensity, higher = more binding, comparable within an allelic series) |
| TCCACTCA | 12.8 upbm affinity estimate (log intensity, higher = more binding, comparable within an allelic series) |
| ATGAGTGG | 12.8 upbm affinity estimate (log intensity, higher = more binding, comparable within an allelic series) |
| AAAGTACT | 12.8 upbm affinity estimate (log intensity, higher = more binding, comparable within an allelic series) |
| AAACCCCC | 9.65 upbm affinity estimate (log intensity, higher = more binding, comparable within an allelic series) |
| CCGGTAAC | 9.93 upbm affinity estimate (log intensity, higher = more binding, comparable within an allelic series) |
| CCGGCTCA | 9.56 upbm affinity estimate (log intensity, higher = more binding, comparable within an allelic series) |
| CTGCGTCC | 9.78 upbm affinity estimate (log intensity, higher = more binding, comparable within an allelic series) |

| Sequence | binding signal |
| --- | --- |
| AAAATGCG | 9.92 upbm affinity estimate (log intensity, higher = more binding, comparable within an allelic series) |
| GAGTGCCA | 12.4 upbm affinity estimate (log intensity, higher = more binding, comparable within an allelic series) |
| CGGCGTTA | 9.89 upbm affinity estimate (log intensity, higher = more binding, comparable within an allelic series) |
| ATCACACC | 9.96 upbm affinity estimate (log intensity, higher = more binding, comparable within an allelic series) |
| CAAACCCG | 9.6 upbm affinity estimate (log intensity, higher = more binding, comparable within an allelic series) |
| GAGTACTC | 12.9 upbm affinity estimate (log intensity, higher = more binding, comparable within an allelic series) |
| CGGCTGTA | 9.94 upbm affinity estimate (log intensity, higher = more binding, comparable within an allelic series) |
| ATGCGTCC | 9.59 upbm affinity estimate (log intensity, higher = more binding, comparable within an allelic series) |
| CCTCTTCA | 13 upbm affinity estimate (log intensity, higher = more binding, comparable within an allelic series) |
| AAAGAGGC | 11.9 upbm affinity estimate (log intensity, higher = more binding, comparable within an allelic series) |
| ATGTGCGC | 9.8 upbm affinity estimate (log intensity, higher = more binding, comparable within an allelic series) |
| ACCGCAAC | 9.62 upbm affinity estimate (log intensity, higher = more binding, comparable within an allelic series) |
| ACGCCGCA | 9.74 upbm affinity estimate (log intensity, higher = more binding, comparable within an allelic series) |
| TCCGGACA | 9.66 upbm affinity estimate (log intensity, higher = more binding, comparable within an allelic series) |
| GCGGCGAC | 9.79 upbm affinity estimate (log intensity, higher = more binding, comparable within an allelic series) |
| CGGAATCA | 9.94 upbm affinity estimate (log intensity, higher = more binding, comparable within an allelic series) |
| TCCACTAA | 11.7 upbm affinity estimate (log intensity, higher = more binding, comparable within an allelic series) |
| AGACTGAC | 9.64 upbm affinity estimate (log intensity, higher = more binding, comparable within an allelic series) |
| ACATGCAG | 9.48 upbm affinity estimate (log intensity, higher = more binding, comparable within an allelic series) |
| GCACGGGC | 9.56 upbm affinity estimate (log intensity, higher = more binding, comparable within an allelic series) |
